This note sets out measurements from PubChem BioAssay.

Structures are written as SMILES. Active and inactive are the calls of the source.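 How the source made its calls, unless noted: active means fluorescence slope higher than the sample average by over 3 SD (cut at about -0.22 in these data, passing the limit was not always enough); inactive means the rest.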

A short description of experiment [1]: inhibitors of TNFa-induced NFkB p65 translocation, primary screen, imaging, HUVEC, MLSMR starter and 10KST1 sets (AID 438;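 active means inhibition above 20% together with a positive visual image hit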;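 further: compound added about 3h40 before a 20 min TNFalpha stimulation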;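 on inhibition: signal is the nuclear over cytoplasmic p65 intensity ratio per well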). Particulars: HUVEC TNFa-induced p65 nuclear translocation; cell count: measured here: nuclei count (cytotoxicity indicator), at 2.08 µM; inhibition: at 2 µM, stronger effect = higher value, 0% TNFa-plus-vehicle, 100% no-TNFa wells.
A short description of experiment [2]: reduction of polyQ htt aggregates in cells – imaging, exon1htt(103Q)mCFP cells, high-content imaging, primary screen (AID 483;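 active means visual image review flags a hit and inhibition of aggregation exceeds 20%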;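 further: compound exposure lasted 3 days before fixation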;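 on nuclei count: percent of the per-plate median nuclei count of sample wells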). The settings on record: exon1htt(103Q)mCFP cell line, aggregate imaging, at 2 µM; inhibition of aggregation: stronger effect = higher value; nuclei count: measured here: cell count, toxicity.
The nature of experiment [3]: endothelial E-selectin expression blockers – imaging, HUVEC, immunofluorescence, MLSMR starter and 10KST1 sets, primary screen (AID 487;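 active means visually confirmed hit in the image check and inhibition above 20%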;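 on inhibition: signal is fraction of cell area covered by stained E-selectin grains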;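 on nuclei count: 100% = median nuclei count of all wells on the same plate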). Particulars: HUVEC TNFalpha-induced E-selectin immunofluorescence imaging, at 2 µM; inhibition: stronger effect = higher value; nuclei count: measured here: cell number, toxicity.
The target in experiment [4] is Voltage-gated potassium channel subunit beta-2 (Rattus norvegicus) (UniProt P62483). Put plainly: inhibitors of rat Kvbeta2 reductase activity – biochemical, NADPH fluorescence, primary screen (AID 622).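 Further: slope of raw intensity against log time taken from 70 to 1610 s.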 The settings on record: recombinant KvBeta, 4-cyanobenzaldehyde reduction, at 10 µM, stronger effect = higher value.
Chain of Voltage-gated potassium channel subunit beta-2 (Rattus norvegicus) (P62483 whole entry, looked up): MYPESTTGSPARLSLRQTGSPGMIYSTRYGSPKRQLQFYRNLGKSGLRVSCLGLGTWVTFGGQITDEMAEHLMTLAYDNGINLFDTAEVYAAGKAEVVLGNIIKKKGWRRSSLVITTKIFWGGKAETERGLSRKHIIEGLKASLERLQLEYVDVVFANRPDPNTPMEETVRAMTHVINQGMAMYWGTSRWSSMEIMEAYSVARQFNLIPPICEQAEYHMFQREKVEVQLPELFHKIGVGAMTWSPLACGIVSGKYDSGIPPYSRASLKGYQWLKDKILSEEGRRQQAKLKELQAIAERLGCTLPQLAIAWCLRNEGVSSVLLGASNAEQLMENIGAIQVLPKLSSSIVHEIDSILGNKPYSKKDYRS
For experiment [5] the target is unchanged. Briefly: enhancers of rat Kvbeta2 NADPH turnover – biochemical, NADPH fluorescence, primary screen (AID 623;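 active means NADPH fluorescence slope more negative than the mean of all samples by about 3 SD, 99.7% confidence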;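 further: fluorescence intensity change per second fitted from 20 to 320 s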). Particulars: Recombinant KvBeta, NADPH fluorescence decrease slope, 10 min; at 10 µM; stronger effect = lower value.
The target of experiment [6] is Alpha-2C adrenergic receptor (Homo sapiens) (UniProt P18825). Put plainly: compounds altering alpha2C-coupled GIRK flux – cell-based, HEK293 alpha2C/GIRK1/2, thallium flux, primary screen (AID 624;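 active means fluorescence slope after compound addition differing from the mean of all screened samples at 99.7% confidence, in either direction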;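 further: slope of fluorescence ratio to pre-addition baseline per second over 15 to 24 s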). Particulars: thallium flux BTC fluorescence, at 10 µM, actives lie on both sides.
Chain of Alpha-2C adrenergic receptor (Homo sapiens) (P18825 whole entry, looked up): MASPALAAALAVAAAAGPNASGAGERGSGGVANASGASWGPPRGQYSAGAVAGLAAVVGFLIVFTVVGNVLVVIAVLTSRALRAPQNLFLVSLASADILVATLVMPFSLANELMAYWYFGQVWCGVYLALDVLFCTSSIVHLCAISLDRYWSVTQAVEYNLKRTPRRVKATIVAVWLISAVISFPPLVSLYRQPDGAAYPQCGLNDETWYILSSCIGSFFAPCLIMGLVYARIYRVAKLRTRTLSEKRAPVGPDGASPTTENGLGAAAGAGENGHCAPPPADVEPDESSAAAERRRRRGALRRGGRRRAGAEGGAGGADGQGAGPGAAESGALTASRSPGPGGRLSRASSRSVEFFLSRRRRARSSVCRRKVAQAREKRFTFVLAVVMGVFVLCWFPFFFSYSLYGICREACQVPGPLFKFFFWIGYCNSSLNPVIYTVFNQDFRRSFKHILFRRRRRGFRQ
The nature of experiment [7]: blockers of RIG-like receptor reporter activation – cell-based, Sendai virus stimulus, luciferase, 10K MLSCN set, TLR/RLR signaling modifier project, primary screen (AID 602276;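 active means inhibition at or above 50% at 10 µM; inactive means inhibition below 50%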;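 further: firefly luciferase from ISG56 promoter only with Renilla not read in this screen; 0% = Sendai virus plus DMSO and 100% = medium plus DMSO without virus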). Particulars: HEK293 RL24 IRF3 luciferase reporter, at 10 µM, stronger effect = higher value. For orientation: A reporter such as luciferase makes a cellular process visible.
Experiment [8] is described as follows: TLR3 IRF3 reporter activation blockers – cell-based, poly I:C stimulus, luciferase, 10K MLSCN set, primary screen (AID 602277;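 active means inhibition of the reporter signal at or above 50%; inactive means inhibition below 50%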). The settings on record: HEK293-TLR3 RL24 IRF3 luciferase reporter, at 10 µM, stronger effect = higher value.

Usually inhibition stands for the drop in the measured response relative to a control, in per cent. `CCC(Oc1ccccc1)C(=O)Nc1ccccc1OC` (stereo not drawn): the cell count in experiment [1] worked out at 352. Also, the inhibition was 9.2% (inactive) in experiment [1], -33.3% (inactive) in experiment [3], 0.598% (inactive) in experiment [7] and 19.3% (inactive) in experiment [8]. Also, the inhibition of aggregation in experiment [2] was -9.3% (inactive). For the same compound, the figures for the nuclei count in experiment [2] and in experiment [3] were 106% and 109%, respectively. Besides, the fluorescence slope in experiment [4] was -0.487 (inactive). The NADPH fluorescence slope in experiment [5] was -1.9e-05 (inactive). Besides, the slope in experiment [6] is 0.00497 (inactive).
In the case of `CC(=O)c1cc(F)c(N2CCN(C(=O)Cc3ccccc3)CC2)cc1C`, the cell count in experiment [1] stood at 774. The inhibition in experiment [1] is -3.9% (inactive); in experiment [3], -25.8% (inactive); in experiment [7] it was 3.34% (inactive); in experiment [8], 0.856% (inactive). Further, in experiment [2], the inhibition of aggregation is -30.4% (inactive). The nuclei count in experiment [2] turned out to be 84.3%; in experiment [3], 110%. Also, the fluorescence slope in experiment [4] is -0.493 (inactive). Moreover, the NADPH fluorescence slope in experiment [5] is -6.1e-05 (inactive). For the same compound, the slope in experiment [6] was 0.00566 (inactive).
For the compound `Cc1ccc(S(=O)(=O)NC(C)C(=O)Nc2ccc(C(N)=O)cc2)cc1` (stereo not drawn), the cell count in experiment [1] was 707. In addition, the inhibition in experiment [1] was 1.6% (inactive); in experiment [3], -22.5% (inactive); in experiment [7], -2.81% (inactive); in experiment [8], 2.56% (inactive). Also, the inhibition of aggregation in experiment [2] was 1.1% (inactive). In addition, the nuclei count worked out at 77.4% in experiment [2] and 105% in experiment [3]. Moreover, the fluorescence slope in experiment [4] is -0.521 (inactive). In addition, the NADPH fluorescence slope in experiment [5] is 1.6e-05 (inactive). Moreover, in experiment [6], the slope is 0.0049 (inactive).
On to `COC(=O)c1nnn(-c2ccccc2)c1N`, for which the cell count in experiment [1] amounted to 314. Besides, the inhibition in experiment [1] was 10.6% (inactive); in experiment [3] it was -13.3% (inactive); in experiment [7], 6.82% (inactive); in experiment [8] it was 11.8% (inactive). Further, the inhibition of aggregation in experiment [2] was 19% (inactive). Also, the nuclei count worked out at 92% in experiment [2] and 117% in experiment [3]. Besides, in experiment [4], the fluorescence slope is -0.506 (inactive). For the same compound, in experiment [5], the NADPH fluorescence slope is -2.7e-05 (inactive). Moreover, the slope in experiment [6] is 0.00571 (inactive).
As to `CC(C)(C)Nc1nc(NC(C)(C)C)nc(-n2ccnc2)n1`, the cell count in experiment [1] was 194. In addition, the inhibition in experiment [1] is -0.8% (inactive); in experiment [3], 2.8% (inactive); in experiment [7], 14.6% (inactive); in experiment [8], 29% (inactive). Moreover, in experiment [2], the inhibition of aggregation is -0.1% (inactive). Also, the results for the nuclei count in experiment [2] and in experiment [3] were 81.5% and 91.6%, respectively. The fluorescence slope in experiment [4] was -0.443 (inactive). In addition, the NADPH fluorescence slope in experiment [5] was 1.8e-05 (inactive). In addition, the slope in experiment [6] was 0.00537 (inactive).
`CCCCOCP(=O)(CCCC)COCCCC`: in experiment [1], the cell count was determined as 369. The inhibition was 0% (inactive) in experiment [1], -35.3% (inactive) in experiment [3], 11.3% (inactive) in experiment [7] and 22% (inactive) in experiment [8]. Further, in experiment [2], the inhibition of aggregation was 8.7% (inactive). Also, the nuclei count in experiment [2] was 88.5%; in experiment [3], 100%. In experiment [4], the fluorescence slope was -0.459 (inactive). In addition, in experiment [5], the NADPH fluorescence slope was -8.4e-05 (inactive). Further, the slope in experiment [6] was 0.00748 (inactive).
Turning to `CC(C)(C)n1ncc2c(=O)n(CC(=O)NCc3ccc(F)cc3)cnc21`, the cell count in experiment [1] worked out at 403. For the same compound, the inhibition in experiment [1] is 9.3% (inactive); in experiment [3] it was 18.8% (inactive); in experiment [7], -15.8% (inactive); in experiment [8], -46.6% (inactive). Moreover, the inhibition of aggregation in experiment [2] was 14.9% (inactive). Further, the nuclei count came to 95.8% in experiment [2] and 91.1% in experiment [3]. Moreover, in experiment [4], the fluorescence slope was -0.367 (inactive). Moreover, the NADPH fluorescence slope in experiment [5] was -5.3e-05 (inactive). Besides, the slope in experiment [6] was 0.00547 (inactive).
Turning to `N#CC1=C(SCC(=O)NC23CC4CC(CC(C4)C2)C3)NC(=O)C(C#N)C12CCCCC2` (stereo not drawn), the cell count in experiment [1] was 755. For the same compound, the inhibition in experiment [1] is -9.3% (inactive); in experiment [3], -142% (inactive); in experiment [7], 16.3% (inactive); in experiment [8], -22.7% (inactive). For the same compound, in experiment [2], the inhibition of aggregation is 16.9% (inactive). Moreover, the nuclei count in experiment [2] was determined as 100%; in experiment [3], 123%. Also, the fluorescence slope in experiment [4] was -0.519 (inactive). The NADPH fluorescence slope in experiment [5] is -6.2e-05 (inactive). Moreover, the slope in experiment [6] was 0.00603 (inactive).
With `CCOC(=O)c1ccccc1NC(=O)CSc1nccn1C`, the cell count in experiment [1] was 436. Besides, the inhibition in experiment [1] is 9.7% (inactive); in experiment [3] it was -32.6% (inactive); in experiment [7], 8.57% (inactive); in experiment [8], 19.3% (inactive). Further, the inhibition of aggregation in experiment [2] was -23.9% (inactive). Besides, the nuclei count in experiment [2] and in experiment [3] was 108% in each case. For the same compound, the fluorescence slope in experiment [4] was -0.465 (inactive). Moreover, the NADPH fluorescence slope in experiment [5] is -0.000118 (inactive). Besides, in experiment [6], the slope was 0.00604 (inactive).
Regarding `CC(CCc1ccccc1)NC(=O)C1CCCN(c2nnc(-n3cccc3)s2)C1` (stereo not drawn), the cell count in experiment [1] stood at 585. The inhibition in experiment [1] is 5.8% (inactive); in experiment [3], -42.8% (inactive); in experiment [7], 8.13% (inactive); in experiment [8] it was 18.5% (inactive). Besides, in experiment [2], the inhibition of aggregation is -2.5% (inactive). Also, the nuclei count was determined as 99.3% in experiment [2] and 102% in experiment [3]. The fluorescence slope in experiment [4] was -0.57 (inactive). For the same compound, in experiment [5], the NADPH fluorescence slope was -3.2e-05 (inactive). Besides, in experiment [6], the slope was 0.00444 (inactive).
Turning to `OC(COc1ccc2ccccc2c1)CN1CCOCC1` (stereo not drawn), in experiment [1], the cell count was determined as 780. Further, the inhibition in experiment [1] was 4.7% (inactive); in experiment [3] it was -44.7% (inactive); in experiment [7], 3.23% (inactive); in experiment [8] it was 11.9% (inactive). Besides, in experiment [2], the inhibition of aggregation was 3.4% (inactive). The nuclei count in experiment [2] amounted to 83%; in experiment [3] it was 95.6%. The fluorescence slope in experiment [4] was -0.441 (inactive). Also, the NADPH fluorescence slope in experiment [5] was -8.9e-05 (inactive). Further, the slope in experiment [6] is 0.00562 (inactive).
`CC1=C(C(=O)OC(C)C)C(c2ccccn2)n2ncnc2N1` (stereo not drawn): the cell count in experiment [1] came out at 751. Besides, the inhibition is -0.6% (inactive) in experiment [1], -75.2% (inactive) in experiment [3], 0.999% (inactive) in experiment [7] and 30.5% (inactive) in experiment [8]. In experiment [2], the inhibition of aggregation was -35.6% (inactive). Besides, the results for the nuclei count in experiment [2] and in experiment [3] were 79.5% and 110%, respectively. For the same compound, the fluorescence slope in experiment [4] was -0.569 (inactive). The NADPH fluorescence slope in experiment [5] was -3e-05 (inactive). Besides, the slope in experiment [6] is 0.00699 (inactive).
As for `CC1=CCC(C(C)(C)NC(=O)c2ccccc2)C/C1=N\O` (stereo not drawn), the cell count in experiment [1] was determined as 313. For the same compound, the inhibition was 2% (inactive) in experiment [1], -6.2% (inactive) in experiment [3], 17.1% (inactive) in experiment [7] and 20.6% (inactive) in experiment [8]. The inhibition of aggregation in experiment [2] was -4.5% (inactive). The nuclei count was 89.1% in experiment [2] and 120% in experiment [3]. In addition, in experiment [4], the fluorescence slope is -0.624 (inactive). Further, the NADPH fluorescence slope in experiment [5] is -1.5e-05 (inactive). In addition, the slope in experiment [6] is 0.00574 (inactive).
